Data on 40 sequences can be found in the supplement of paper PMC10681739.

In the assay the target is T1, ETS1 (UniProt P14921).
T1 sequence: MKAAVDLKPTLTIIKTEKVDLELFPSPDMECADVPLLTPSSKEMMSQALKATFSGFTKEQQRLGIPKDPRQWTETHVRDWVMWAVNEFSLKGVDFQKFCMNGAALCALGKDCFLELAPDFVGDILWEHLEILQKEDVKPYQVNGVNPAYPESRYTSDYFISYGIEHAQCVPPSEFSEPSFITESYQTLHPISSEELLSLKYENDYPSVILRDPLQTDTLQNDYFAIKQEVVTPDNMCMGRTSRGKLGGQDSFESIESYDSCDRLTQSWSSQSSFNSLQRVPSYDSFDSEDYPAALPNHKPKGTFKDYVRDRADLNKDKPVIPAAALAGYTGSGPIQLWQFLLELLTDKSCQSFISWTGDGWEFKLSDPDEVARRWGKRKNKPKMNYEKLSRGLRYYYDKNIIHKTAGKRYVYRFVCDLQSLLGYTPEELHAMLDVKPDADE
As to the kind of experiment: ETS1 binding intensity (PBM fluorescence) in presence of RUNX1, normalised to ETS1-only experiment (arbitrary fluorescence units); higher = stronger binding. The settings on record: ETS1 concentration 1 nM; RUNX1 concentration 25 nM.
As for GGGGAAGAGGAAGCTGTGTCCGCGGTGCAAGGGGTT, the ETS1 binding intensity came out at 542.

Turning to GCAAGGTGGAGAGGAGGATGTGGCTTACCAGCAATT, the ETS1 binding intensity amounted to 1990.

With TTCATCTACTTCCCGCCACACCCACAGAGAAGCCCA, the ETS1 binding intensity amounted to 377.

Take GCAGGACTCCAGGAAGCCCGCGCAGCCGCAAAAAGC: the ETS1 binding intensity worked out at 1350.

CTACATGTTTCACAGGAAGGTGGTCACCAGGAGGCA: the ETS1 binding intensity stood at 821.

Take GAGGAAAAAGGAAACAGAAACTCCGCAACTTGCGCC: the ETS1 binding intensity is 411.

As for AAGCCCTAGAGGAAATTAGTACGTAACCACCTTCTG, the ETS1 binding intensity turned out to be 844.

For TGGGACGAGTGGGCGGAAACAGCCGCAGGTCTCTCT, the ETS1 binding intensity was 2750.

With GCGCACGCGCGTTGTTTCCGCGGTAGTCAGGGCAGT, the ETS1 binding intensity came out at 364.

CAGCTGCCTCCAGGAAGCGGTAAGTGACTCTGGTGG: the ETS1 binding intensity worked out at 1660.

Take GAAACCTCACTCTGAGGATGTGGGTTCTGCCTTCTT: the ETS1 binding intensity stood at 1710.

Regarding GTGGCTTCCTGCCATTGACAATTGCGGGATGGCTTT, the ETS1 binding intensity came to 542.

As for GCGCCCCGTCCTTCCGCAGCCCAACCGCCTCTTCCC, the ETS1 binding intensity came to 383.

On to CCAAGTGTAAAACGGAAGCTCAACCACGAATCTTAC, for which the ETS1 binding intensity worked out at 2960.

As for GGAGCGACGGAAGCACCTGAAGCGGTCTTTCCCCGA, the ETS1 binding intensity worked out at 349.

CTGTGGCCTAGAAGCTTCCTGCCGCAGCTCTGAGGA: the ETS1 binding intensity stood at 505.

With CTTGCTCCCCACTTCCTACCACATTCAATGCCCGGA, the ETS1 binding intensity was determined as 558.

Take TGTTTACTTCCTGGAGGCACTTTGGTTTTTCTTTCT: the ETS1 binding intensity came out at 325.

On to CCTGACTCTGGGTTTCCTCCCAGCCACAGACACCTG, for which the ETS1 binding intensity was determined as 412.

On to TGGCTTGAGCTCAGGAAGTTGTGGCTGCAGTAAGCT, for which the ETS1 binding intensity amounted to 1970.

Regarding GCTGCTGTAGTCGCTTCCTGCGGCCAGCCCGGGTTC, the ETS1 binding intensity stood at 528.

AGGGCGCCGCTTCCGGGAGCCCGCAAGCGGCCTCCG: the ETS1 binding intensity came to 715.

On to AGGTACTCACCATTCCGGCGGTTGCTACTGTCACTG, for which the ETS1 binding intensity is 428.

With AGCGGGAGGAAGTGCTGCAGTAGCCACAGCAGCCTG, the ETS1 binding intensity is 737.

With CGGCACCCTCCTTCCTCCCTGCCAACCGCCTCCACC, the ETS1 binding intensity amounted to 696.

For the sequence AGTTTCTCCAGGAAGCGCTGAGGTTTTCTCAGAAGT, the ETS1 binding intensity is 1160.

With TGCCTCTTCCTGTGGCTGGGCTGTATCTGACCACAC, the ETS1 binding intensity came to 462.

With GAATGACAGGAAGATGATTAGTGATAGTGGGTTTGG, the ETS1 binding intensity came out at 880.

Turning to TGAGGCTCAGAGGAAGTGACTGGCCCGCAGGGTCAC, the ETS1 binding intensity came to 1550.

Take TGAATATTCTTCCGCACGTACCCACATGGCTCACTT: the ETS1 binding intensity was 337.

For ACCAAACGTCACATCCGCGGTGCTGCTGTAATCCCA, the ETS1 binding intensity was determined as 389.

With GATCTGCTTGGCTTCCTGTGGTCGCTGACTCACAGT, the ETS1 binding intensity came out at 1010.

For GTCTTGTACCCTAGAGGATGTGGTAGCCCTAAATAA, the ETS1 binding intensity worked out at 2290.

For CTCCTGAGGAAGTAGTTACAGACACCACAGCGGAGG, the ETS1 binding intensity is 491.

On to TGGTGTGACCAGGATGTGAACCGCGGCAAGCTGCCT, for which the ETS1 binding intensity came to 992.

TCAGTGCACTCGGATGTTGGCCGCAGTTGGGGTTAT: the ETS1 binding intensity stood at 422.

Consider CTTTTTGATTTCCTCAAGCATCCCACAAATACACAG, for which the ETS1 binding intensity came out at 659.

For the sequence CCTGTTCCGGGCTCCGTACACCCAGGCCCGCAGCTG, the ETS1 binding intensity turned out to be 494.

Consider GGGCTTCCGGCTGAACCCATGGCTGCGGGCTGTGCT, for which the ETS1 binding intensity came out at 329.

GGTGCCAAGGGCAGAGGATGTGGTGAGGTGTGGAGG: the ETS1 binding intensity is 4410.
